# For some assays here: Measured potencies and affinities stand elsewhere.
# Assays:
# Design in all cases: scale not given: direction of the effect not stated beside the values
# [1] = target: Protein translocase subunit SecA (Escherichia coli (strain K12)) (UniProt P10408); assay: Assay to Identify E. coli SecA ATPase Inhibitors; format: functional; details: 30 µM
# [2] = target: T1, Ubiquitin-activating enzyme e1, putative (Leishmania donovani (strain BPK282A1)) (UniProt E9BSI1); assay: Leishmania donovani Ubiquitin Activating Enzyme (LdE1); format: functional; details: 30 µM
# T1 sequence (whole entry): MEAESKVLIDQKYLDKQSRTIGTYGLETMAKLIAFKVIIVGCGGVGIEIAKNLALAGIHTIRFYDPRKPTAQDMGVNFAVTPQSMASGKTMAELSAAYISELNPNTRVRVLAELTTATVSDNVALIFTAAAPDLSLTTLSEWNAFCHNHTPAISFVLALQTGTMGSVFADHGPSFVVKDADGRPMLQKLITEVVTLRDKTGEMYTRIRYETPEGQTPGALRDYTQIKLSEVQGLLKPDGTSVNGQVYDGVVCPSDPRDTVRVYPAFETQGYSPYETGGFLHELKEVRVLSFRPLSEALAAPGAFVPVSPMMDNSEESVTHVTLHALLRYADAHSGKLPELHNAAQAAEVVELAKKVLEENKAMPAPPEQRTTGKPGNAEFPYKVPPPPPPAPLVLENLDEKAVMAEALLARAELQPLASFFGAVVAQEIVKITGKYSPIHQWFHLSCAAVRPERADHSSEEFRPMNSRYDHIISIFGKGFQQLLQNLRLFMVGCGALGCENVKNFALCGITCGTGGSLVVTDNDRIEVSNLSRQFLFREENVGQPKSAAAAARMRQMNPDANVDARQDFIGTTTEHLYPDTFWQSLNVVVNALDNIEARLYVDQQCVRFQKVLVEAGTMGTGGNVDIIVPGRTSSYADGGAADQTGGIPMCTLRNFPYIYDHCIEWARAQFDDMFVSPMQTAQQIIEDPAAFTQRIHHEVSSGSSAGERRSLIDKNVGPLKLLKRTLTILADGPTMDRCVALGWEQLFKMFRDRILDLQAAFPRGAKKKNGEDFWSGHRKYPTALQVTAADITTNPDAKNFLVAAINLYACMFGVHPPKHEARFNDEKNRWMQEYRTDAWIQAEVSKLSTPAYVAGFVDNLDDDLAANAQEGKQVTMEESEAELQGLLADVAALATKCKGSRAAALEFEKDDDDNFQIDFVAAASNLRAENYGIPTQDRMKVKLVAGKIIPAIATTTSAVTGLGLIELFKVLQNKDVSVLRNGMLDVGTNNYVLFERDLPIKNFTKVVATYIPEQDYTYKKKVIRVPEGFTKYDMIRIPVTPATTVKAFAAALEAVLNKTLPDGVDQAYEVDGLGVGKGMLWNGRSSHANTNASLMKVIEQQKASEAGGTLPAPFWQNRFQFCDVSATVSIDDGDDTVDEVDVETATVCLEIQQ
# [3] = target: Sialic acid-binding Ig-like lectin 9 (Homo sapiens) (UniProt Q9Y336); assay: Hs-Siglec9 ALPHAscreen SOP 20170721; details: 10 µM
# Trypanosoma cruzi = assay: Trypanosoma cruzi phosphomannomutase and mannose-1-phosphate guanylyltransferase assay; format: functional; details: 10 µM
# [4] = target: T2, Arginase-2, mitochondrial (Homo sapiens) (UniProt P78540); assay: in vitro enzyme assay to detect the production of urea directly proportional to the activity of Arginase II; format: functional; details: 33.3 µM; note: in the data most compounds retested in dose-response had high values
# T2 sequence (whole entry): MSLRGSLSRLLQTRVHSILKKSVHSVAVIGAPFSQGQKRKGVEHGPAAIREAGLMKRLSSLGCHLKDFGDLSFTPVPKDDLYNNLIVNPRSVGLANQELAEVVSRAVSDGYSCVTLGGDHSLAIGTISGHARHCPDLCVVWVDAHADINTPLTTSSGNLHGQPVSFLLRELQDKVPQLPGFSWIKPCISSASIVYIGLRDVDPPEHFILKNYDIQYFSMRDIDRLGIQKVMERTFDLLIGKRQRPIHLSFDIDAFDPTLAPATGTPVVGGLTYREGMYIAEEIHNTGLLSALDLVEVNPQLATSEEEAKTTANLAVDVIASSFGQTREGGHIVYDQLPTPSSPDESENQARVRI
# [5] = target: T3, Proteasome subunit beta (Trypanosoma cruzi) (UniProt O96673); assay: Trypanosoma cruzi proteasome chymotrypsin-like activity (TcProtChymo) assay.; note: in the data most compounds retested in dose-response had high values; format: functional; details: 9.37 µM
# T3 sequence (whole entry): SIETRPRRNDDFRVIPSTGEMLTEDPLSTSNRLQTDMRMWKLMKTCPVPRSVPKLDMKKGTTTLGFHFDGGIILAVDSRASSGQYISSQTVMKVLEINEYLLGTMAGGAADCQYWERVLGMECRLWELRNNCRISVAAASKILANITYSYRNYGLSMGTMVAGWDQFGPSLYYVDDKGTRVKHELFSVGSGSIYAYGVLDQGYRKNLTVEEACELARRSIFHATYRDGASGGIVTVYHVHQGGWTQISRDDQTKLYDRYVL
# Homo sapiens = species: Homo sapiens; assay: To identify inhibition of the IFN signalling (Jak-Stat) pathway via expression of an eGFP reporter gene under the control of an IFN-stimulated response element (ISRE) containing MxA promoter.; format: functional; details: 30 µM
# [6] = target: T4, Tyrosyl-tRNA synthetase, putative (Trypanosoma cruzi (strain CL Brener)) (UniProt Q4DSP6); assay: Trypanosoma cruzi tyrosyl tRNA synthetase (TcYRS) _High Tyrosine SOP; format: functional; details: 30 µM; note: in the data most compounds retested in dose-response had high values
# T4 sequence (whole entry): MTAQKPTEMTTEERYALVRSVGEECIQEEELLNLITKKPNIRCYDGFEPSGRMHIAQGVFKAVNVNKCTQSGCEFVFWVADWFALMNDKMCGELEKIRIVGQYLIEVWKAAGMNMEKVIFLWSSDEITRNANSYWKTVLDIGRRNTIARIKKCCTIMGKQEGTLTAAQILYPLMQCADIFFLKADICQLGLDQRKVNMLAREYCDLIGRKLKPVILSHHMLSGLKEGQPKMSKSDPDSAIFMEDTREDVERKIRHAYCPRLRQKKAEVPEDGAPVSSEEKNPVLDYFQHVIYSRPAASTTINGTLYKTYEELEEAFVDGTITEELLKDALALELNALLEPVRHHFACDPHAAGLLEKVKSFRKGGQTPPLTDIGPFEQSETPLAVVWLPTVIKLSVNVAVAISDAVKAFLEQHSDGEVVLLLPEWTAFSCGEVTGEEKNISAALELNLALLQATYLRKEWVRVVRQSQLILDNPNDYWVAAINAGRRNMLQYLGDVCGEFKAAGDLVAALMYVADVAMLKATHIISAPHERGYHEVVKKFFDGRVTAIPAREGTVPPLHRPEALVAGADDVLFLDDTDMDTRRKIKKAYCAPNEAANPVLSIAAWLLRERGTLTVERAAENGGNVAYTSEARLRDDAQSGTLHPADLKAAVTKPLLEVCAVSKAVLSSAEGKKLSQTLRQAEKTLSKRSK
# [7] = target: T4, Tyrosyl-tRNA synthetase, putative (Trypanosoma cruzi (strain CL Brener)); assay: Trypanosoma cruzi tyrosyl tRNA synthetase (TcYRS) SOP; format: functional; details: 30 µM
# [8] = target: Chromo domain-containing protein 1 (Saccharomyces cerevisiae (strain ATCC 204508 / S288c) (Baker's yeast)) (UniProt P32657); assay: ScCHD-1 Enzyme Inhibition Assay; format: functional; details: 30 µM; note: in the data most compounds retested in dose-response had high values
# [9] = target: AMP-activated protein kinase, AMPK (Homo sapiens) (UniProt P54646+O43741+P54619+Q9UGJ0+Q9Y478+Q13131+Q9UGI9); assay: AMP-dependent Kinase enzyme assay. An in vitro enzyme assay that detects ADP turnover that is directly proportional to AMPK activity. This uses naive AMPK that is activated during the assay with MK-8722; format: functional; details: 30 µM
# Chromo domain-containing protein 1 (Saccharomyces cerevisiae (strain ATCC 204508 / S288c) (Baker's yeast)), sequence (P32657 whole entry, the tested form may be a part): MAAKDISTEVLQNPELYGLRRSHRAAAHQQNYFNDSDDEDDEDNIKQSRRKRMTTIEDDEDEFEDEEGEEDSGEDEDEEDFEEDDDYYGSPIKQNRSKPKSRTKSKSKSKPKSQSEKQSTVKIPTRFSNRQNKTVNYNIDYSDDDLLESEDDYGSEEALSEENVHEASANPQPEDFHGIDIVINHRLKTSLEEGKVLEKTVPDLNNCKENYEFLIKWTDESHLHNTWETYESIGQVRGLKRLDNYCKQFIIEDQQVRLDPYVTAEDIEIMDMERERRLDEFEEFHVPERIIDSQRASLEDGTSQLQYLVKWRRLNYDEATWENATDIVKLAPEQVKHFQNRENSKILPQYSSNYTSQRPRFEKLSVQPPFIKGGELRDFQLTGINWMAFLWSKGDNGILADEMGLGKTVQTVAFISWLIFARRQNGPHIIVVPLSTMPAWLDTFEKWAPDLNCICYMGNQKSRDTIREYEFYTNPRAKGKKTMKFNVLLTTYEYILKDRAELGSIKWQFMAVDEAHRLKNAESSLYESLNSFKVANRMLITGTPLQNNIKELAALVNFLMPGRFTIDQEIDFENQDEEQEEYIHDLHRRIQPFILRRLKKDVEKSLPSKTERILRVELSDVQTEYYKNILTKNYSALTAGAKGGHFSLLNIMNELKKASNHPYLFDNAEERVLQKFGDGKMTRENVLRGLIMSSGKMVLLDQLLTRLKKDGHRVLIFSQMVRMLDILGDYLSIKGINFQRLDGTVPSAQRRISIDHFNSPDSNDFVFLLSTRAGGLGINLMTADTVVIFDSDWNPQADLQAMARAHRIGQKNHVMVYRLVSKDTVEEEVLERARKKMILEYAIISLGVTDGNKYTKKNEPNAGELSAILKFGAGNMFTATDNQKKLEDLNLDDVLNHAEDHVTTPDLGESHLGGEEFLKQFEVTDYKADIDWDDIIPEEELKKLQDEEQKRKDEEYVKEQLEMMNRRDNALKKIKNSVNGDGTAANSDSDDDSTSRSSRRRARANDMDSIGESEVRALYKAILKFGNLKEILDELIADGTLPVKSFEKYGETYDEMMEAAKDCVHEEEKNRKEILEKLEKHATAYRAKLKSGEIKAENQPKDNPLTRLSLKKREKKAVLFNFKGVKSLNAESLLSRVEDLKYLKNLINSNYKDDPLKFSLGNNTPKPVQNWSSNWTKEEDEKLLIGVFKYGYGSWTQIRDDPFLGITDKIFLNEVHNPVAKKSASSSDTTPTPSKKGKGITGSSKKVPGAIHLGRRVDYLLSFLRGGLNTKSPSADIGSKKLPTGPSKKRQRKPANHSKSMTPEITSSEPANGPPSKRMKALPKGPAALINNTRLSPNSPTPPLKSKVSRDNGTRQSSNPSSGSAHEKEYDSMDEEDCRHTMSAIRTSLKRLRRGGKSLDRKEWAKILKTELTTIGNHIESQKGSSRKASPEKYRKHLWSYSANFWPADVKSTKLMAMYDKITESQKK
# Sialic acid-binding Ig-like lectin 9 (Homo sapiens), sequence (Q9Y336 whole entry): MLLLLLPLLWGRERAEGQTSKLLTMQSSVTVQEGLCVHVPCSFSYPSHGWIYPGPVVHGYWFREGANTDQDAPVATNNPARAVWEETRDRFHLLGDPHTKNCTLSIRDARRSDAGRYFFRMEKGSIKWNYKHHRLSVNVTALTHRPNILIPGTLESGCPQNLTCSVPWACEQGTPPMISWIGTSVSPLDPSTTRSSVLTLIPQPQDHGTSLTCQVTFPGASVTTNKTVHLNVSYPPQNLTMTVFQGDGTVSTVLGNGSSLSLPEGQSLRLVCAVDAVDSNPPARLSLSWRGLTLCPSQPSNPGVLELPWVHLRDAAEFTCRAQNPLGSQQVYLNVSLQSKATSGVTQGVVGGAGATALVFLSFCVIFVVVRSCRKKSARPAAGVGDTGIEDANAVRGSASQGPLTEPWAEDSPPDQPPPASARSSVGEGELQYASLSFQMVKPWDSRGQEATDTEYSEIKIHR
# Protein translocase subunit SecA (Escherichia coli (strain K12)), sequence (P10408 whole entry): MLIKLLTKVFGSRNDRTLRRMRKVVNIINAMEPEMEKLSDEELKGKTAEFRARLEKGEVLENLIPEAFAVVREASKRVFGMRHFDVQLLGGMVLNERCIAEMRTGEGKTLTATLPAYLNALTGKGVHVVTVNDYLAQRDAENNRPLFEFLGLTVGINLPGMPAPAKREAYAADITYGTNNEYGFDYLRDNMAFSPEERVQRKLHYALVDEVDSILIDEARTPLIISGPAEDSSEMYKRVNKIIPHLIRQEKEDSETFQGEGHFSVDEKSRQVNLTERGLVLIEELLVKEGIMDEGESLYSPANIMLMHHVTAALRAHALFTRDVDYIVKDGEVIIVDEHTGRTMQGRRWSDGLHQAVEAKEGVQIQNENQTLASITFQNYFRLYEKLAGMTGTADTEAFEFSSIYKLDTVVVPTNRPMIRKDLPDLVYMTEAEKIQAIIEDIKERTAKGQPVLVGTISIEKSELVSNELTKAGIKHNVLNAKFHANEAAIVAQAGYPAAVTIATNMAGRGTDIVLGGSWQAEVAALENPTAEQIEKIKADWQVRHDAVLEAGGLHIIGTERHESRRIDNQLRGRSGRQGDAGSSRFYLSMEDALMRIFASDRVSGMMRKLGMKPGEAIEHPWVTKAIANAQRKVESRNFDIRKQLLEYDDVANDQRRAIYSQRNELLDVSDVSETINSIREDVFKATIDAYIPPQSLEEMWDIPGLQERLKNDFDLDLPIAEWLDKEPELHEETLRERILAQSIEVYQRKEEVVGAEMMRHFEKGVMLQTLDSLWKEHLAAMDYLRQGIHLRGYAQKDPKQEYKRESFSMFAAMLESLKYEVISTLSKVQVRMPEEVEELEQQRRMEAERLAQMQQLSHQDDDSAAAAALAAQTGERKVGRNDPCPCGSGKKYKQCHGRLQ
smiles,measurement,setting,value
Cn1ccc(C(=O)NCc2cccc(N3CCCCC3=O)c2)cc1=O,Percent Effect,[1],2.38%
same,Percent Effect,[2],13%
same,Percent Effect,[3],8.44%
same,Percent Effect,Trypanosoma cruzi,-0.373%
same,Percent Effect,[4],-2.66%
same,Percent Effect,[5],27.5%
same,Percent Effect,Homo sapiens,14.9%
same,Percent Effect,[6],9.8%
same,Percent Effect,[7],21.2%
same,Percent Effect,[8],-9.09%
CC(C)=CCN1CCC(c2nccn2Cc2cscn2)CC1,Percent Effect,[1],-6.89%
same,Percent Effect,[2],5.41%
same,Percent Effect,[3],7.33%
same,Percent Effect,Trypanosoma cruzi,9.8%
same,Percent Effect,[4],-5.94%
same,Percent Effect,[5],9.07%
same,Percent Effect,Homo sapiens,-16%
same,Percent Effect,[6],6.92%
same,Percent Effect,[7],14.6%
same,Percent Effect,[8],-4.64%
CC(CC#N)NC(=O)c1cc(Br)c2c(c1)OCCO2 (stereo not drawn),Percent Effect,[1],-2.19%
same,Percent Effect,[2],-5.33%
same,Percent Effect,[3],-0.459%
same,Percent Effect,Trypanosoma cruzi,-4.22%
same,Percent Effect,[4],3.1%
same,Percent Effect,[5],-1.61%
same,Percent Effect,Homo sapiens,7.62%
same,Percent Effect,[6],0.526%
same,Percent Effect,[7],2.56%
same,Percent Effect,[8],-4.98%
COc1ccc(C(N)c2cccc(S(C)(=O)=O)c2)cc1 (stereo not drawn),Percent Effect,[1],-6.1%
same,Percent Effect,[2],18.7%
same,Percent Effect,[3],7.33%
same,Percent Effect,Trypanosoma cruzi,2.41%
same,Percent Effect,[4],-6.65%
same,Percent Effect,[5],4.83%
same,Percent Effect,Homo sapiens,9.08%
same,Percent Effect,[6],4.74%
same,Percent Effect,[7],15.4%
same,Percent Effect,[8],-12.4%
COC(=O)c1ccc(N(C(=O)c2cccnc2C)C(C)C)c(C)c1,Percent Effect,[9],-5.67%
COc1ccc(CC(=O)N2C[C@@H]3COC[C@]3(CN(C)C)C2)cc1,Percent Effect,[1],-3.95%
same,Percent Effect,[2],-42.9%
same,Percent Effect,[3],3.29%
same,Percent Effect,Trypanosoma cruzi,3.8%
same,Percent Effect,[4],-6.07%
same,Percent Effect,[5],1.15%
same,Percent Effect,Homo sapiens,-12.9%
same,Percent Effect,[6],-26.8%
same,Percent Effect,[7],-43.6%
same,Percent Effect,[8],1.23%
CC(C)CN(CC(F)(F)F)S(=O)(=O)c1cc(C(N)=O)n(C)c1,Percent Effect,[9],-3.17%
COc1ncccc1CNC(=O)c1cccc(C)n1,Percent Effect,[1],-0.149%
same,Percent Effect,[2],23.1%
same,Percent Effect,[3],-18.5%
same,Percent Effect,Trypanosoma cruzi,6.1%
same,Percent Effect,[4],-5.74%
same,Percent Effect,[5],18.5%
same,Percent Effect,Homo sapiens,18.5%
same,Percent Effect,[6],6.22%
same,Percent Effect,[7],22.9%
same,Percent Effect,[8],-3.56%
O=C(CCC1CCCN(C(=O)CCN2CCCCO2)C1)N1CCCC1 (stereo not drawn),Percent Effect,[9],-2.7%
Cc1cc(S(=O)(=O)N(CCO)C2CC2)ccc1F,Percent Effect,[9],0.797%
CC(=O)c1ccc(-c2cnn(CC(=O)Nc3cc(C)nn3C)c2)nc1,Percent Effect,[9],0.263%
COC1CCN(S(=O)(=O)N2CC[C@@](O)(C3CCC3)[C@H](C)C2)CC1,Percent Effect,[9],-3.56%
C[C@@H]1CN(c2ccc(Cl)cn2)C[C@@]1(O)C1CC1,Percent Effect,[9],5.94%
Cc1nccn1CC1CCCN(C(=O)Cc2ccsc2)C1 (stereo not drawn),Percent Effect,[9],0.964%

# Reference: ChEMBL document CHEMBL3988442, “University of Dundee, Small-Polar-MMV Screening Library” (2021)
